An excerpt weighted towards active compounds, which were near 5.6% of everything screened.
RORg inh – blocks mouse ROR gamma transcriptional activity; P51450; Drosophila S2 Gal4-RORgamma UAS-luciferase reporter, 20 h; Potency, µM (top dose mostly 53.6 µM), hits mostly inhibitors; 310,000 tested, 5.4% active; further: nearly all actives have a fitted effect of over 60% in size
Target sequence (P51450 whole entry, looked up, the tested form may be a part): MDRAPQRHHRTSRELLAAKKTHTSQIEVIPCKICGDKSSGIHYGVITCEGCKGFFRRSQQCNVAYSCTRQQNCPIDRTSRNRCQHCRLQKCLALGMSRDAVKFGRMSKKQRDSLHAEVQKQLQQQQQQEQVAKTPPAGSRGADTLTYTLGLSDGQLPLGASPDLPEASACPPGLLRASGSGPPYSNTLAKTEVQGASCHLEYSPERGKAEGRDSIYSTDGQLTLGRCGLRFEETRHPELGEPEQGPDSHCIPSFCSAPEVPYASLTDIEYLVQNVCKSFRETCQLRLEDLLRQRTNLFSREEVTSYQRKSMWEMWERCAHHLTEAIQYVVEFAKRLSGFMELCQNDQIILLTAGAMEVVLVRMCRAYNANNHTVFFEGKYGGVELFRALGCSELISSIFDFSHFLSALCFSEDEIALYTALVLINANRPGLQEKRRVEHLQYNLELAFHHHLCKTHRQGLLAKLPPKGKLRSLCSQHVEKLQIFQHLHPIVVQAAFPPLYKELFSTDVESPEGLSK
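A Gal4/UAS one-hybrid system in insect cells: metallothionein-promoter Gal4–ROR gamma fusion plus Photinus luciferase reporter. Copper sulfate 700 uM final, 20 hr ambient incubation, luminescent detection after 10 min with reagent.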
CtBP-E1A inh – CtBP/E1A binding inhibition; AlphaScreen GST-E1A/His-CtBP binding, 1536-well; active compounds read low; activity change, % (no concentration beside the values); 340,000 tested, 0.49% active; in the data active means activity change below about -65%; inconclusive means mostly about -30% to -63%
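In 5 uL wells, 23 nL compound meets equimolar GST-E1A and His-CtBP (5X stock 125 nM each) for 2 h, 37 °C. Beads (5X, 50 ug/mL) then 1 h, 37 °C, dark.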
PKM2 act – increases activity of human pyruvate kinase M2. AID 1631. purified PKM2, Kinase-Glo ATP luminescence, activation; response scale: 0% is enzyme alone, no compound. Potency, µM (highest dose often 57.5 µM), actives largely listed as activators. 260,000 tested, 0.34% active. P14618; further: nearly all actives have a fitted effect of over 55% in size
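ATP formation by purified human PK-M2, quantified via coupled luciferase luminescence after 1 h at room temperature with 0.1 mM ADP and 0.5 mM PEP final.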
VP16 counter – Gal4-VP16 reporter inhibition counter-screen; Drosophila S2 Gal4-VP16 UAS-luciferase, luminescence, 20 h; Potency, µM (highest dose often 53.6 µM), hits mostly inhibitors; 310,000 tested, 3.5% active; AID 2546;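 further: Gal4-VP16 expression switched on by copper sulfate through the metallothionein promoter; nearly all actives have a fitted effect of over 50% in size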
Six1-Eya2 inh – Six1/Eya2 interaction inhibition | Q15475+O00167 | AlphaScreen GST-Six1/His-Eya2 binding, biochemical; active compounds read low | activity change, % (concentration not given with the values) | 360,000 tested, 0.56% active; in the data active means activity change below about -65%; inconclusive means mostly about -30% to -63%
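Homogeneous AlphaScreen proximity assay pairing GST-Six1 with His-tagged Eya2 (added as 5X mix: 250 nM and 500 nM) in 50 mM Tris pH 8.0, 300 mM NaCl, 1 mM TCEP. Glutathione donor and nickel acceptor beads; 1 h, 37 °C, dark.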
A number is an active result; - = inactive; ? = inconclusive; . = not tested or not shown; [ ] = another dose, or the depositor's remark. Unless noted, the call rests on the fitted dose curve; in most records, active means well fitted curve in the direction sought with a large enough effect; inconclusive means small, poorly fitted or top-dose-only effect, or another doubt; inactive means no such curve, though single readings can be large; an effect the other way counts as inactive or inconclusive.

SMILES | RORg inh | CtBP-E1A inh | PKM2 act | VP16 counter | Six1-Eya2 inh
O=C(NCc1ccc(F)cc1F)Nc1cnccc1C(F)(F)F | - | . | . | - | -
C=CCn1c(SCC(=O)Nc2ccccc2C)nc2sc(C)c(C)c2c1=O | 35.5µM | - | - | 20µM | -
C=CCNC(=S)NNC(=O)CCC(O)CCCCC (stereo not drawn) | 10µM | - | - | - | -
COc1ccc(-c2cn3cccc(C)c3n2)cc1F | - | - | - | - | -
O=c1c2cccnc2[nH]c(=S)n1CCCN1CCN(c2ccccc2F)CC1 | 2.2µM | - | - | - | -
Cc1scc(C(=O)NNC(=S)NCC2CCCO2)c1C (stereo not drawn) | 4.5µM | - | - | - | -
O=C(c1ccccc1)c1ccc2ccccc2c1 | . | - | . | . | -
CCOc1ccc(-c2noc(CCC(=O)O)n2)cc1 | 0.35µM | - | - | 1.4µM | -
C=CCNC(=S)NNc1nc(Nc2ccccc2)nc(N2CCCCC2)n1 | 4µM | . | - | ? | -
Cc1ccc(C)c(N2CCN(C(=S)Nc3ccc4nc(N5CCN(C)CC5)cc(C)c4c3)CC2)c1 | 11µM | - | - | ? | -
CCCCCCC(=O)N(O)C1CC(=O)N(c2ccc(C)cc2)C1=O (stereo not drawn) | 11µM | - | - | ? | -
COc1ccccc1N1CCN(C(=S)Nc2ccc3nc(N4CCOCC4)cc(C)c3c2)CC1 | 4.5µM | - | - | ? | -
COc1ccc(-n2c(N)c(-c3nc4ccccc4n3C)sc2=S)cc1 | 6.3µM | - | - | - | -
O=C1NC2=C(C(=O)OC2)C(c2ccc(OC(F)(F)F)cc2)N1 (stereo not drawn) | - | - | - | - | -
Cc1ccc(NC(=O)/C(Cl)=C/c2ccccc2)cc1C | 10µM | - | - | ? | -
CNC(=O)[C@H]1O[C@@H](n2cnc3c(NCc4cccc(I)c4)ncnc32)[C@H](O)[C@@H]1O | . | - | . | . | -
Nc1nonc1-n1nnc(C(=O)N/N=C/c2ccc(OCc3ccccc3)cc2)c1CNc1ccccc1 | 11µM | - | . | ? | -
O=S1(=O)C2CC3C=CC2(O3)C(O)C(Cc2ccccc2)N1Cc1cccc(C(F)(F)F)c1 (stereo not drawn) | - | . | . | - | .
CCC(C)NC(=S)Nc1ccccc1 (stereo not drawn) | 5.6µM | - | - | ? | -
CC(C)C(=O)NNC(=O)CN1CCN(c2nc(-c3ccccc3)cs2)CC1 | - | - | - | - | -
S=c1[nH]nc(-c2cc(-c3ccco3)[nH]n2)n1-c1ccccc1Cl | - | - | - | - | -
O=C(NCCc1nnc2ccc(SCC(=O)N3CCCC3)nn12)c1ccccc1 | - | - | - | - | -
COc1ccc(NC(=S)N(CCN2CCCCC2)Cc2ccco2)cc1 | ? | - | - | - | -
O=C(Cc1ccccc1)N/N=C/c1ccccc1Cl | ? | - | - | - | -
CC(=O)Nc1nnc(-c2ccc3c(c2)CCCC3)o1 | 7.08µM | - | - | 3.55µM | -
SMILES | RORg inh | CtBP-E1A inh | PKM2 act | VP16 counter | Six1-Eya2 inh
N#CCCn1c(SCC(=O)NCC2CCCO2)nc2ccccc21 (stereo not drawn) | - | - | 20µM | - | -
Cc1ccc(-n2c(NN)nc3ccccc3c2=O)c(C)c1 | ? | - | - | 20µM | -
C/C(=N\Nc1ncc(Cl)cc1Cl)c1ccc(C#N)cc1 | ? | - | - | - | -
COc1ccc(C(=O)Nc2nc3ccccc3s2)c(OC)c1 | . | - | - | . | -
Cc1cccc(C(=O)N/N=C/c2cc(Br)c(Br)o2)c1 | 11µM | - | - | ? | -
COc1ccc(C2CC(=O)N(CC(=O)NCC3CCCO3)c3ccccc3S2)cc1OC (stereo not drawn) | - | - | - | - | -
Cc1ccsc1C(=O)N1CCC1(C)C(=O)NS(=O)(=O)c1ccccc1 (stereo not drawn) | . | - | . | . | -
CCOc1ccc2c(c1)[nH]c(=S)n2C | 8.91µM | - | - | ? | -
Cc1cc(NC(=O)Nc2ccccc2F)ccc1Br | - | - | - | ? | -
CCOC(=O)CNC(=O)CSc1nc(Cc2ccccc2)nc2ccccc12 | - | - | -[11.5 µM] | - | -
COc1ccc(Nc2cc(C)nc(N3CCOCC3)n2)cc1 | - | - | - | - | -
Nc1cc(=O)[nH]c(=S)n1-c1cccc(C(F)(F)F)c1 | - | - | - | - | -
CC(/C=N/n1c(COc2ccccc2)n[nH]c1=S)=C\c1ccccc1 | 2.5µM | - | - | ? | -
C=CCc1c(C)nc(SC)nc1Nc1ccc(C)cc1 | 10µM | - | - | - | -
Cc1ccc(N=Cc2cc(Br)cc(Cl)c2O)cc1 | 11µM | - | - | - | -
Cn1cnnc1Sc1cc(N2CCN(S(=O)(=O)c3ccccc3)CC2)ccc1[N+](=O)[O-] | - | - | 0.224µM | ? | -
CN(Cc1ccccc1)C(=O)c1cccc(NC(=O)Cc2ccc(NC(=O)C3CCCN(C(=O)C4CCCCC4)C3)cc2)c1 (stereo not drawn) | . | - | . | . | -
C[C@H](CO)N1C[C@H](C)[C@@H](CN(C)C(=O)CN2CCOCC2)Oc2ncc(-c3cncnc3)cc2C1=O | . | - | . | . | -
Cc1ccc(OCC(=O)c2ccc(Cl)s2)c([N+](=O)[O-])n1 | ? | - | - | 20µM | -
CCCOc1ccc(/C=N/NC(=S)Nc2ccccc2[N+](=O)[O-])c(O)c1 | - | ? | - | - | ?
CCCC(=O)Nc1sc(-c2ccccc2)c(-c2ccccc2)c1C(=O)O | . | - | . | . | -
CSc1cccc(NC(=S)N(Cc2ccc(C)cc2)Cc2ccccn2)c1 | 13µM | - | - | - | -
CC(NC(=O)NNC(N)=S)(C(F)(F)F)C(F)(F)F | ? | - | - | 20µM | -
CCOc1ccc(C2C3=C(Nc4nc(N)[nH]c(=O)c42)c2ccccc2C3=O)cc1 (stereo not drawn) | - | - | - | - | -72
CCC(C)c1ccc(NC(=O)c2c([N+](=O)[O-])cnn2CC)cc1 (stereo not drawn) | ? | - | - | - | -
SMILES | RORg inh | CtBP-E1A inh | PKM2 act | VP16 counter | Six1-Eya2 inh
CC1SC(=S)N(c2ccc(N(C)C)cc2)C1=O (stereo not drawn) | 11.2µM | - | . | 12.6µM | -
S=C1NC(c2ccccc2)=NCN1c1ccccc1 | 10µM | - | - | - | -
CO/N=C/c1ccc(N2CCN(C(=O)c3cccc(C(F)(F)F)c3)CC2)c([N+](=O)[O-])c1 | ? | ? | - | ? | ?
Cc1nc2c3cc(F)ccc3n(Cc3ccc(F)cc3)c2s1 | -[10 µM] | - | - | - | -
Cc1ccc(C(=O)Nc2nc(-c3ccccn3)cs2)s1 | . | -90.8 | . | . | -90.0
CC(=O)c1c(N2CCN(C)CC2)nc(=S)n(Cc2ccccc2)c1C | - | - | - | - | -
